Values without a mark were called inactive. Inconclusive results are not listed. Entries that show only a call come without a potency. Activity calls are given as the source filed them. Unless noted, the call rests on the fitted dose curve; in most records, active means well fitted curve in the direction sought with a large enough effect in the repeat runs; inconclusive means weak or mixed curves; inactive means no such curve, though single readings can be large; an effect the other way counts as inactive or inconclusive. Positions of bridges follow the written chain, without caps; N, C: chain ends. Non-standard residues stand in square brackets, D forms with d. Residues, ends and D or L forms follow the SMILES beside them. hArg = N=C(N)NCCCC[C@H](N)C(=O)O; Mpa = O=C(O)CCS
How the values were obtained:
[1] = qHTS assay to test for compound auto fluorescence at 535 nm (green) in HEK293 cells (AID 720680)
[2] = qHTS assay to test for compound auto fluorescence at 460 nm (blue) in HEK293 cell free culture (AID 720681)
Procedure, shortened: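 Compounds were added to cell-free DMEM with 10% FBS and fluorescence read directly. The blue channel used 405 nm excitation and 460 nm emission, with triamterene as the reference fluorophore.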

[3] = qHTS assay to test for compound auto fluorescence at 535 nm (green) in HEK293 cell free culture (AID 720682)
Procedure, shortened: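 Green-label autofluorescence (485 nm excitation, 535 nm emission) measured on compound added to cell-free culture medium (DMEM, 10% FBS). Output is expressed relative to fluorescein.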

[4] = qHTS assay to test for compound auto fluorescence at 590 nm (red) in HEK293 cell free culture (AID 720683)
Procedure, shortened: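 Cell-free wells of DMEM with 10% FBS received compound, and intrinsic fluorescence was read at excitation/emission 540/590 nm. Values expressed as equivalence to Rose Bengal sodium.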

[5] = qHTS assay to test for compound auto fluorescence at 590 nm (red) in HepG2 cell free culture (AID 720684)
Procedure, shortened: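 Rose Bengal sodium served as the reference for red signal. Test compounds were dispensed into serum-containing MEM (10% FBS) without cells, and plates were read at 540/590 nm.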

[6] = qHTS assay to test for compound auto fluorescence at 460 nm (blue) in HepG2 cell free culture (AID 720685)
Procedure, shortened: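 Cell-free plates of MEM plus 10% FBS received 23 nL compound or DMSO vehicle; blue-channel (405/460 nm) intensity scored against triamterene as reference fluorophore.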

[7] = qHTS assay to test for compound auto fluorescence at 535 nm (green) in HepG2 cell free culture (AID 720686)
[8] = qHTS assay to test for compound auto fluorescence at 460 nm (blue) in HepG2 cells (AID 720687)
Procedure, shortened: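 HepG2 cells in MEM with 10% FBS, attached overnight at 37 C, were exposed to compound or DMSO for 1 hr at 37 C, 5% CO2. Blue fluorescence was read at 405/460 nm, with triamterene as reference fluorophore.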

[9] = target: Glucocorticoid receptor (Homo sapiens) (UniProt P04150); assay: qHTS assay to identify small molecule agonists of the glucocorticoid receptor (GR) signaling pathway (AID 720691; active means well fitted activation curve with a large enough effect in the signal ratio in the repeat runs, not every such curve was filed as active; the % refers to the signal ratio)
Procedure, shortened: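 Cells: GR-bla HeLa, endogenous GR with stably integrated GRE-beta-lactamase reporter. Treatment 18 h, 37 C, compounds delivered in DMSO. Detection via LiveBLAzer B/G FRET substrate, 2 h RT, fluorescence intensity.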

[10] = target: Glucocorticoid receptor (Homo sapiens) (UniProt P04150); assay: qHTS assay to identify small molecule antagonists of the glucocorticoid receptor (GR) signaling pathway (AID 720692; active means well fitted inhibition curve with a large enough effect in the signal ratio in the repeat runs, not every such curve was filed as active; the % refers to the signal ratio)
Procedure, shortened: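 Quantitative HTS in antagonist format: HeLa cells expressing endogenous GR and a stably integrated GRE-bla reporter, stimulated with 5 nM dexamethasone (final) alongside test compounds for 18 h.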

[11] = qHTS assay to identify small molecule antagonists of the glucocorticoid receptor (GR) signaling pathway - cell viability counter screen (AID 720693); further: nearly all actives have a fitted effect of over 55% in size
[12] = qHTS assay for identifying genotoxic compounds that show differential cytotoxicity against isogenic chicken DT40 cell lines with known DNA damage response pathways - wild type cell line (AID 743012); further: nearly all actives have a fitted effect of over 60% in size; further: potency means the concentration at half of the fitted maximal effect
Procedure, shortened: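 Luminescent ATP viability signal (CellTiter-Glo, 30 min RT) recorded after wild type DT40 cells were incubated with compounds for 40 h at 37 C/5% CO2.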

[13] = qHTS assay to identify small molecule antagonists of the androgen receptor (AR) signaling pathway - cell viability counter screen (AID 743033; further: nearly all actives have a fitted effect of over 45% in size)
[14] = qHTS assay to identify small molecule antagonists of the androgen receptor (AR) signaling pathway using the MDA cell line - cell viability counter screen (AID 743041; further: nearly all actives have a fitted effect of over 45% in size)
Procedure, shortened: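 Cytotoxicity counter screen: MDA-kb2 AR-luc cells, compound + R1881, 16 h, 37C, 0% CO2; CellTiter-Fluor added at 15.5 h, fluorescence read after 30 min.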

[15] = qHTS assay for identifying genotoxic compounds that show differential cytotoxicity against isogenic chicken DT40 cell lines with known DNA damage response pathways - Rad54/Ku70 mutant cell line (AID 743015); further: nearly all actives have a fitted effect of over 60% in size
[16] = qHTS assay for identifying genotoxic compounds that show differential cytotoxicity against isogenic chicken DT40 cell lines with known DNA damage response pathways - Rev3 mutant cell line (AID 743014); further: nearly all actives have a fitted effect of over 55% in size
[17] = target: Androgen receptor (Homo sapiens) (UniProt P10275); assay: qHTS assay to identify small molecule antagonists of the androgen receptor (AR) signaling pathway (AID 743035; active means well fitted inhibition curve with a large enough effect in the signal ratio in the repeat runs, not every such curve was filed as active; the % refers to the signal ratio)
Procedure, shortened: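 Quantitative HTS of the Tox21 10K library used HEK293 AR-UAS-bla cells stimulated with R1881 alongside compound for 16 h at 37C, followed by beta-lactamase FRET detection (LiveBLAzer B/G, 2 h, RT).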

[18] = target: Androgen receptor (Homo sapiens) (UniProt P10275); assay: qHTS assay to identify small molecule agonists of the androgen receptor (AR) signaling pathway using the MDA cell line (AID 743040; further: nearly all actives have a fitted effect of over 20% in size)
Procedure, shortened: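 Luciferase read-out, ONE-Glo, 30 min RT. Cells: MDA-kb2 AR-luc, MMTV promoter with AR and GR response elements. Compound exposure 16 h, 37C, 0% CO2, after 5 h pre-incubation. qHTS agonist mode.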

[19] = target: Androgen receptor (Homo sapiens) (UniProt P10275); assay: qHTS assay to identify small molecule antagonists of the androgen receptor (AR) signaling pathway using the MDA cell line (AID 743042; further: nearly all actives have a fitted effect of over 55% in size)
Procedure, shortened: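 MDA-kb2 breast carcinoma cells carrying MMTV-luciferase (AR/GR responsive) were co-treated with compounds and the agonist R1881 for 16 h at 37C. Inhibition read as ONE-Glo luminescence; CellTiter-Fluor fluorescence measured in parallel for cytotoxicity.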

[20] = target: Androgen receptor (Homo sapiens) (UniProt P10275); assay: qHTS assay to identify small molecule agonists of the androgen receptor (AR) signaling pathway (AID 743036; active means well fitted activation curve with a large enough effect in the signal ratio in the repeat runs, with a control signal flat, not every such curve was filed as active; the % refers to the signal ratio)
Procedure, shortened: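 AR-UAS-bla HEK293 cells, plated 4 h before dosing, were treated with compound for 16 h at 37C. beta-Lactamase reporter read after 2 h with LiveBLAzer B/G FRET substrate at room temperature.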

Chain of Androgen receptor (Homo sapiens) (P10275 whole entry, looked up): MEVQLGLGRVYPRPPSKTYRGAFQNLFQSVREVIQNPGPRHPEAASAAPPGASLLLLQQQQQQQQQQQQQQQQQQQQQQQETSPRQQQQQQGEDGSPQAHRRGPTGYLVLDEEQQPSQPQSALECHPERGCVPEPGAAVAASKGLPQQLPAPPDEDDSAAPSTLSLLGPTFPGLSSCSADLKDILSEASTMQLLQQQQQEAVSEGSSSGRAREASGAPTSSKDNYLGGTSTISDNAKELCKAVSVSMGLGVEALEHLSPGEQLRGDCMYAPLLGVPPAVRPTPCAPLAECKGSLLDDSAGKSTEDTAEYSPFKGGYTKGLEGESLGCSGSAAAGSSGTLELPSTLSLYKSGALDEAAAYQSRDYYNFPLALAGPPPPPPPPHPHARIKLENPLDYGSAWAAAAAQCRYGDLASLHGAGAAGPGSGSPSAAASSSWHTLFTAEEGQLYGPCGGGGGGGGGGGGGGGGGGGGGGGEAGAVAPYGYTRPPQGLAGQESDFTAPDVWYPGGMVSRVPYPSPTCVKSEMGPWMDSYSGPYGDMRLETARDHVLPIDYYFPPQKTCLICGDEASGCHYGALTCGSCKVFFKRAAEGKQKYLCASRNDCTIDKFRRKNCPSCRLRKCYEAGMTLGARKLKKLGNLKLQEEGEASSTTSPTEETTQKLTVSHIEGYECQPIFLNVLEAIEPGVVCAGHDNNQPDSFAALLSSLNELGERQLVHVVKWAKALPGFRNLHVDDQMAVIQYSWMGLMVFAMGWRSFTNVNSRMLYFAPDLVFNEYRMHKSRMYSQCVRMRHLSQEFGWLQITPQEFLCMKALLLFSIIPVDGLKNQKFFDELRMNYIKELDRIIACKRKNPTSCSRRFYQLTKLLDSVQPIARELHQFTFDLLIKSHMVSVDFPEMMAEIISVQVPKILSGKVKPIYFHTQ
Chain of Glucocorticoid receptor (Homo sapiens) (P04150 whole entry, looked up): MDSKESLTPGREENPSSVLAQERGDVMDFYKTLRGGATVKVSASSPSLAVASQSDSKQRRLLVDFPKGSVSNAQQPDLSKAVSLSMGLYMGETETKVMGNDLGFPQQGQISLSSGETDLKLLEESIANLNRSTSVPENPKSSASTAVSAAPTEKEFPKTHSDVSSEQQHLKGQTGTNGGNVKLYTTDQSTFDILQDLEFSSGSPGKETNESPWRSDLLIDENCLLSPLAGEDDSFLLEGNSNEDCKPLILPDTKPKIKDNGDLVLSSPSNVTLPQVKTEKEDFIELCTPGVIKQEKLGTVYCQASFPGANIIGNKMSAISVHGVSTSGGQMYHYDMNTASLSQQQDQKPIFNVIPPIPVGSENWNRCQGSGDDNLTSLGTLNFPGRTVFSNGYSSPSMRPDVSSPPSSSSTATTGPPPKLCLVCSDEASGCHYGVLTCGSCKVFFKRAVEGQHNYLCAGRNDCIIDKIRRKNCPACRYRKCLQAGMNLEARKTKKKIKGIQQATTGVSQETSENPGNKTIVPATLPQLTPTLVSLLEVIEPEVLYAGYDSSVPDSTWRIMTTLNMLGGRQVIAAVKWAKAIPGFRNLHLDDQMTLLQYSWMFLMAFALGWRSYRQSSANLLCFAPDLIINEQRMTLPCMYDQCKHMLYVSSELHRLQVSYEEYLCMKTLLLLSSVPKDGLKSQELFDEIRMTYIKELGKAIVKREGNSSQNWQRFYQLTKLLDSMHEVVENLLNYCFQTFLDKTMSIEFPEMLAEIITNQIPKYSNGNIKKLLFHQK

| SMILES | outcome [1] | outcome [2] | outcome [3] | outcome [4] | outcome [5] | outcome [6] | outcome [7] | outcome [8] | Potency [9] | outcome [10] | outcome [11] | Potency [12] | outcome [13] | Potency [14] | Potency [15] | Potency [16] | outcome [17] | Potency [18] | outcome [19] | outcome [20] |
| --- | --- | --- | --- | --- | --- | --- | --- | --- | --- | --- | --- | --- | --- | --- | --- | --- | --- | --- | --- | --- |
| CC1CCc2c(N3CCC(O)CC3)c(F)cc3c(=O)c(C(=O)O)cn1c23 (stereo not drawn) | inactive | inactive | inactive | inactive | inactive | inactive | inactive | inactive | inactive | inactive | inactive | 26.6 µM (active) | inactive | inactive |  |  |  |  |  |  |
| NC(=O)[C@@H]1CSSCCC(=O)N[C@@H](CCCCN=C(N)N)C(=O)NCC(=O)N[C@@H](CC(=O)O)C(=O)N[C@@H](Cc2c[nH]c3ccccc23)C(=O)N2CCC[C@H]2C(=O)N1 ([Mpa][hArg]GDWPC-NH2; disulfide 1-7) | inactive | inactive | inactive | inactive | inactive | inactive | inactive | inactive | inactive | inactive | inactive | inactive |  | inactive | inactive |  |  |  |  |  |
| Cc1ccc(C(=O)O)cc1[N+](=O)[O-] | inactive | inactive | inactive | inactive | inactive | inactive | inactive | inactive |  |  | inactive | inactive | inactive | inactive | inactive | inactive | inactive | inactive | inactive |  |
| CCCCCCCCCOC(=O)c1ccccc1C(=O)OCCCCCCCCC | inactive | inactive | inactive | inactive | inactive | inactive | inactive | inactive | inactive |  | inactive | inactive | inactive | inactive | inactive | inactive |  | inactive | inactive | inactive |
| N[C@@H](Cc1ccc(O)cc1)C(=O)O | inactive | inactive | inactive | inactive | inactive | inactive | inactive | inactive | inactive | inactive | inactive |  | inactive | inactive |  |  |  |  |  |  |
| C=CCN1C[C@H](C(=O)N(CCCN(C)C)C(=O)NCC)C[C@@H]2c3cccc4[nH]cc(c34)C[C@H]21 | inactive | inactive | inactive | inactive | inactive | inactive | inactive | inactive | inactive | inactive | inactive |  | inactive |  |  | inactive |  |  |  |  |
| Nc1nc(-c2ccccc2)c(Br)c(=O)[nH]1 | inactive | inactive | inactive | inactive | inactive | inactive | inactive | inactive | inactive |  | inactive | inactive | inactive | inactive | inactive |  |  | inactive |  |  |
| CC(C)c1ccc(C=O)cc1 | inactive | inactive | inactive | inactive | inactive | inactive | inactive | inactive | inactive | inactive | inactive |  | inactive | inactive | inactive | inactive |  |  |  |  |
| O=C1OCCO1 | inactive | inactive | inactive | inactive | inactive | inactive | inactive | inactive | inactive |  | inactive | inactive | inactive | inactive | inactive |  |  |  |  |  |

Source: PubChem BioAssay (Tox21)
